Screens: PubChem BioAssay, National Center for Advancing Translational Sciences (NCATS)
IL-1B inflam inh – qHTS for Inhibitors of Inflammasome Signaling: IL-1-beta AlphaLISA Primary Screen; activity change, % at 57.5 µM; hit rate 4.7% among 360,000; AID 743279, 2014; THP-1 LPS/ATP IL-1B secretion, AlphaLISA, 16 h; active compounds read low; in the data active means activity change below about -50%; inconclusive means mostly about -30% to -49%
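Secreted IL-1B measured by AlphaLISA bead assay after 16 h compound exposure of THP-1 cells; compounds (final up to 57.5 uM) added 1 h before LPS (250 ng/mL) and ATP (1.25 mM) stimulation; lower signal means less secretion.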
HT1080 IDH1KD tx – qHTS for induction of synthetic lethality in tumor cells producing 2HG: qHTS for the HT-1080-IDH1KD cell line | AID 686971, 2013 | hit rate 2% among 360,000 | Potency, µM (series often up to 46.1 µM), for the others: at the highest dose activity, negative = toxicity, most hits filed as cytotoxic | HT-1080 IDH1 knockdown viability, ATP luminescence, 48 h;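 further: potency means the concentration at half of the fitted maximal effect; 0% = DMSO wells and -100% = cell-free medium wells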
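In this qHTS, HT-1080 cells depleted of IDH1 are exposed for 48 h at 37 °C to compound titrations. Toxicity is scored from CellTiter-Glo luminescence, with DMSO as full viability and medium alone as none.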
HT1080NT lethal – qHTS for induction of synthetic lethality in tumor cells producing 2HG: qHTS for the HT-1080-NT fibrosarcoma cell line; AID 686970, 2013; HT-1080-NT fibrosarcoma viability, CellTiter-Glo ATP luminescence, 48 h; hit rate 1.6% among 360,000; Potency, µM (top dose mostly 46.1 µM), without a hit: at the highest dose activity, negative = less viability, usual class: cytotoxic;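 further: NT is the 2HG producing partner of a matched IDH1 knockdown line; potency means the concentration at half of the fitted maximal effect; 0% = DMSO-treated cells and -100% = media-only wells without cells; nearly all actives have a fitted effect of over 55% in size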
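HT-1080-NT; 750 cells/well; 5% FBS RPMI; 48 h compound, 37 degrees C; CellTiter-Glo luminescence; curve fitting and curve-class assignment.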
DT40 TDP1 CPT – qHTS for Inhibitors of human tyrosyl-DNA phosphodiesterase 1 (TDP1): qHTS in cells in presence of CPT | chicken DT40 Tdp1-/-;hTDP1 cells + 20 nM CPT, ATP luminescence, 48 h | Potency, µM (doses to about 46.2 µM), without a hit: at the top dose activity change, negative = growth inhibition, actives largely listed as inhibitors | hit rate 12% among 420,000; further: potency means the concentration at half of the fitted maximal effect; nearly all actives have a fitted effect of over 55% in size
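Chicken DT40 Tdp1-/- cells complemented with human TDP1, 400 cells/well, exposed to compounds plus 20 nM camptothecin for at least 48 h at 37 C; viability read as ATP content by CellTiter-Glo luminescence.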
ELG1 repair inh – qHTS screen for small molecules that inhibit ELG1-dependent DNA repair in human embryonic kidney (HEK293T) cells expressing luciferase-tagged ELG1; HEK293T ELG1-luciferase reporter, luminescence, 16 h; DNA damage induced by 5-fluorouridine; Potency, µM (doses to about 46.1 µM), for the others: at the top dose activity change, negative = inhibition, most hits filed as inhibitors; hit rate 2.3% among 330,000; further: potency means the concentration at half of the fitted maximal effect; nearly all actives have a fitted effect of over 55% in size
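Quantitative HTS, concentration-response format. 2,000 cells/well co-treated with 5-fluorouridine and compound, 16 hr in 5% CO2 at 37 °C; ONE-Glo luminescence read after 30 min.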
DT40 TDP1 no CPT – qHTS for Inhibitors of human tyrosyl-DNA phosphodiesterase 1 (TDP1): qHTS in cells in absence of CPT; DT40 Tdp1-/- hTDP1 cells, no CPT, ATP luminescence, 48 h; Potency, µM (series often up to 46.2 µM), for inactives: top-dose activity change, negative = growth inhibition, most hits filed as inhibitors; hit rate 15% among 420,000; further: potency means the concentration at half of the fitted maximal effect; nearly all actives have a fitted effect of over 55% in size
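Growth kinetics read by CellTiter-Glo luminescence after ≥48 hr at 37 °C. Cells: DT40 Tdp1-/- stably carrying human TDP1, 400 per well, compound exposure in the absence of CPT (DMSO vehicle).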
Active calls of the source: *; ! = not confirmed by another sample. An excerpt weighted towards active compounds, which were near 19% of everything screened. Unless noted, the call rests on the fitted dose curve; in most records, active means well fitted curve in the direction sought with a large enough effect; inconclusive means small, poorly fitted or top-dose-only effect, or another doubt; inactive means no such curve, though single readings can be large; an effect the other way counts as inactive or inconclusive. Unless noted, on the % scale 0 is the no-effect control and ±100 the full control effect.

Screening CCOC(=O)N1CCN(C(=O)CCCCCn2c(=S)[nH]c3cc4c(cc3c2=O)OCO4)CC1 returned IL-1B inflam inh 16, HT1080 IDH1KD tx inconclusive, HT1080NT lethal 28%, DT40 TDP1 CPT inconclusive, ELG1 repair inh inconclusive and DT40 TDP1 no CPT inconclusive.
Screening Cc1ccccc1C(=O)N1CCN(c2ncnc3c2cnn3-c2ccccc2)CC1 returned IL-1B inflam inh inconclusive, HT1080 IDH1KD tx -13%, HT1080NT lethal -13%, DT40 TDP1 CPT 21µM*, ELG1 repair inh inconclusive and DT40 TDP1 no CPT 23µM*.
COc1ccc(NC(=O)Cn2c(=O)n(Cc3ccco3)c(=O)c3sc4ccccc4c32)cc1OC was read as DT40 TDP1 CPT -2% and DT40 TDP1 no CPT -19%.
O=C(C1=C[C@H](c2ccccc2)C[C@H](OCc2ccc(CO)cc2)O1)N1CCN(Cc2ccccc2)CC1 was read as IL-1B inflam inh -60*, HT1080 IDH1KD tx -9%, HT1080NT lethal -15%, DT40 TDP1 CPT inconclusive, ELG1 repair inh inconclusive and DT40 TDP1 no CPT inconclusive.
O=C(NCC1CCCO1)c1cccc(S(=O)(=O)N2CCOCC2)c1 (centres undefined) was read as IL-1B inflam inh 2, HT1080 IDH1KD tx -9%, HT1080NT lethal -2%, DT40 TDP1 CPT 12%, ELG1 repair inh inconclusive and DT40 TDP1 no CPT -4%.
Screening CN(c1cc(Cl)c2c(c1)OCO2)c1cc2c(c3c1ccn3C)C1CCC2C1 (centres undefined) returned IL-1B inflam inh 52, HT1080 IDH1KD tx 10%, HT1080NT lethal 5%, DT40 TDP1 CPT inconclusive and DT40 TDP1 no CPT 21µM*.
For CCc1ccc(C(=O)c2cnc3ccc(C)cc3c2S(=O)(=O)c2ccc(OC)cc2)cc1 the results were DT40 TDP1 CPT 23µM* and DT40 TDP1 no CPT 18µM*.
COC(=O)[C@@]12CCCN1[C@H](c1ccc(-c3ccc(OC)cc3)c(OC)c1)[C@@H]1C(=O)N(C)C(=O)[C@@H]12 was read as IL-1B inflam inh 19, HT1080 IDH1KD tx 3%, HT1080NT lethal 5%, DT40 TDP1 CPT 4.1µM*, ELG1 repair inh 3% and DT40 TDP1 no CPT 4.1µM*.
For C[C@H]1CN(c2ccc(Br)cc2)C(=O)[C@@H]1CC(=O)Nc1ccccc1 the results were IL-1B inflam inh 5, HT1080 IDH1KD tx 2%, HT1080NT lethal 8%, DT40 TDP1 CPT inconclusive and DT40 TDP1 no CPT inconclusive.
O=C(NCc1ccccc1Cl)c1cnc2sc(N3CCOCC3)nn2c1=O was read as DT40 TDP1 CPT -21% and DT40 TDP1 no CPT -14%.
C[c-]1[c-](C)[c-](C)[c-](C)[c-]1C.[Fe].c1cc2nccc(N3CCCC3)[c-]2c1 (centres undefined) was read as IL-1B inflam inh 0, HT1080 IDH1KD tx 3%, HT1080NT lethal -11%, DT40 TDP1 CPT 8.2µM*!, ELG1 repair inh inconclusive and DT40 TDP1 no CPT 6.5µM*.
Screening CC(=O)N1CCN(c2ccccc2NC(=O)c2ccc(Br)o2)CC1 returned IL-1B inflam inh inactive, HT1080 IDH1KD tx 26%, HT1080NT lethal 17%, DT40 TDP1 CPT inconclusive, ELG1 repair inh 2% and DT40 TDP1 no CPT -20%.
Screening Cc1cccc(-n2ccnc2SCC(=O)N2CCCc3ccccc32)c1C returned IL-1B inflam inh -21, HT1080 IDH1KD tx -18%, HT1080NT lethal -11%, DT40 TDP1 CPT 18µM*, ELG1 repair inh -15% and DT40 TDP1 no CPT 21µM*.
For O=C(O)c1ccc(CNCc2ccc(Cl)cc2)s1 the results were DT40 TDP1 CPT -7% and DT40 TDP1 no CPT -9%.
For COc1ccc(C(=O)N2[C@@H](C(C)C)COc3cc(Br)ccc3S2(=O)=O)cc1 the results were IL-1B inflam inh 6, HT1080 IDH1KD tx inconclusive, HT1080NT lethal -22%, DT40 TDP1 CPT 18µM* and DT40 TDP1 no CPT inconclusive.
For NC(=O)COc1ncn(-c2ccccc2)n1 the results were IL-1B inflam inh 7, HT1080 IDH1KD tx 1%, HT1080NT lethal 13%, DT40 TDP1 CPT 2%, ELG1 repair inh 7% and DT40 TDP1 no CPT -2%.
For CC(=O)c1c(N2CCCC2)nc(=S)n(-c2ccccc2)c1C the results were IL-1B inflam inh -4, HT1080 IDH1KD tx -5%, HT1080NT lethal 14%, DT40 TDP1 CPT 12µM*, ELG1 repair inh 17% and DT40 TDP1 no CPT 8.2µM*.
CCc1ccc(OCCCCn2c(CCNC(=O)C3CCCCC3)nc3ccccc32)cc1 was read as DT40 TDP1 CPT 7.1µM* and DT40 TDP1 no CPT 10µM*.
Screening O=C(NCC1CC1)C1Cc2c(-c3ccc(Cl)cc3)ccnc2O1 (centres undefined) returned IL-1B inflam inh -21, HT1080 IDH1KD tx -20%, HT1080NT lethal -17%, DT40 TDP1 CPT inconclusive and DT40 TDP1 no CPT inconclusive.
COC(CNc1ncnc2sc(-c3ccccc3)cc12)OC was read as IL-1B inflam inh inconclusive, HT1080 IDH1KD tx -1%, HT1080NT lethal -3%, DT40 TDP1 CPT inconclusive, ELG1 repair inh -4% and DT40 TDP1 no CPT inconclusive.
O=C(CSc1nnc(-c2cccc(S(=O)(=O)N3CCOCC3)c2)n1C1CCCCCC1)NCc1ccccc1 was read as IL-1B inflam inh -22, HT1080 IDH1KD tx -3%, HT1080NT lethal 3%, DT40 TDP1 CPT 22µM*, ELG1 repair inh inconclusive and DT40 TDP1 no CPT inconclusive.
For Cc1cc(C)cc(NC(=O)NCCn2nnc3cc(S(=O)(=O)N(C)C)ccc32)c1 the results were DT40 TDP1 CPT inconclusive and DT40 TDP1 no CPT -22%.
For Cc1cccn2c(=O)c(/C=C(\C#N)C(=O)NCc3ccco3)c(N3CCC(C(N)=O)CC3)nc12 the results were IL-1B inflam inh 0, HT1080 IDH1KD tx 2%, HT1080NT lethal -2%, DT40 TDP1 CPT 7%, ELG1 repair inh inconclusive and DT40 TDP1 no CPT -27%.
For CCCc1cc(=O)oc2cc(OCC(=O)NCCCN3CCCC3=O)ccc12 the results were IL-1B inflam inh -2, HT1080 IDH1KD tx 25%, HT1080NT lethal 21%, DT40 TDP1 CPT -8%, ELG1 repair inh 18% and DT40 TDP1 no CPT 10%.
